This note sets out measurements from PubChem BioAssay (NCATS).

Results filed as inconclusive are left out. Values without a mark were called inactive. The call rests on the fitted dose curve; in most records, active means well fitted cell-killing curve with a large enough effect; inconclusive means small, poorly fitted or top-dose-only effect; inactive means flat fitted curve, though single readings scatter.
On the % scale 0 is the no-effect control and ±100 the full control effect.

The assay can be described thus: Cell Viability - LYMP2-026 (AID 989). Further: nearly all actives have a fitted effect of over 50% in size. The settings on record: LYMP2-026 lymphoblastoid cell viability, qHTS; series mostly up to 92.2 µM; activity change, negative = cytotoxic: at the top concentration. The source says:
NIH Chemical Genomics Center [NCGC]
NIH Molecular Libraries Screening Centers Network [MLSCN]
National Institutes of Environmental Health Sciences [NIEHS]
National Toxicology Program [NTP]
We have developed a 1536-well cell-based assay for quantitative high throughput screening (qHTS) against a number of cell lines to determine in vitro cytotoxicity of small molecules. This particular assay uses a human lymphoblastoid cell line (LYMP2-026) purchased from Coriell Institute for Medical Research.
NCGC Assay Protocol Summary:
The CellTiter-Glo luminescent cell viability assay (Promega) is a homogeneous method to measure the number of viable cells in culture. The end point readout of this assay is based on quantitation of intracellular ATP, an indicator of metabolic activity, using the luciferase reaction. Luciferase catalyzes the oxidation of beetle Luciferin to oxyluciferin and light in the presence of ATP. The luminescent signal is proportional to amount of ATP present.
Using the CellTiter-Glo luminescent cell viability assay, the amount of cellular ATP was measured in the lymphoblastoid cell line with complete culture medium following compound treatment for 24 hours. The assay was performed in opaque white Kalypsys 1536-well plates. In the screen, tetraoctylammonium bromide was used as positive control. Library compounds were measured for their ability to cause acute toxicity in the cell line, as reflected by a decrease in intracellular ATP levels, in a concentration-dependent manner. […] AC50 values were determined from concentration-response data modeled with the standard Hill equation.
qHTS protocol for CellTiter Glo lymphoblastoid cellular assay
[Step] [Parameter] [Value] [Description]
1. Reagent; 5 uL; 2500 lymphoblastoid cells/well
2. Time; 5 hr; 37 C incubation
4. Controls; 23 nL; Tetraoctylammonium bromide 6.4pM to 92 uM
5. Time; 24 hr; 37 C incubation
6. Reagent; 5 uL; CellTiter Glo reagent
7. Time; 30 min; Room Temperature
8. Detection; Luminescence; Viewlux plate reader
Keywords: cell viability, cytotoxicity, lymphoblastoid cell line, luminescence, NTPHTS, NTPHTS_NCGC, NIEHS, DSSTox, MLSMR, MLSCN, NIH Roadmap, qHTS, NCGC
With `CCN(Cc1ccccc1)c1ccccc1`, the “activity change, negative = cytotoxic” value was -6.66%.
Regarding `Cc1ccc(C)o1`, the “activity change, negative = cytotoxic” value was -3.9%.
As to `Cc1cc(C(=O)O)ccc1[N+](=O)[O-]`, the “activity change, negative = cytotoxic” value was -5.31%.
Consider `C=C(C)C(=O)OCC(C)C`, for which the “activity change, negative = cytotoxic” value was -5.89%.
Then `NC(=O)NC(N)=O`, with -4.85%; and `O=C(O)c1ccccc1C(=O)O`, with -3.84%; and `CC(=O)c1nccs1`, with -8.18%.
`O=CNc1ccccc1`: the “activity change, negative = cytotoxic” value is 3.43%.
In the case of `CCC=O`, the “activity change, negative = cytotoxic” value was -2.65%.
Take `C[C@@H]1O[C@@H](O[C@@H]2[C@@H](O)[C@H](OCCc3ccc(O)c(O)c3)O[C@H](CO[C@@H]3O[C@H](CO)[C@@H](O)[C@H](O)[C@H]3O)[C@H]2OC(=O)/C=C/c2ccc(O)c(O)c2)[C@H](O)[C@H](O)[C@H]1O`: the “activity change, negative = cytotoxic” value was 6.42%.
In the case of `CC(O)CC(C)O` (stereo not given), the “activity change, negative = cytotoxic” value was 1.57%.
Regarding `Nc1c(Cl)cc(Cl)cc1Cl`, the “activity change, negative = cytotoxic” value was 3.31%.
Then `NS(=O)(=O)O`, with 0.545%; and `[O-]/[N+](=N\O)c1ccccc1`, with 0.0095%; and `CCCCCNCCCCC`, with -1.35%.
For `C(=C/c1ccccc1)/c1ccccc1`, the “activity change, negative = cytotoxic” value is -11.2%.
Regarding `Cc1ccc([N+](=O)[O-])c(N)c1`, the “activity change, negative = cytotoxic” value is -0.777%.
Next, `Clc1cc(Cl)cc(Cl)c1`: -1.53%; `Cc1ccc(C(=O)O)cc1`: -4.58%; `Nc1cccc(O)c1`: -0.0718%.
As for `O=Cc1ccc(C(=O)O)cc1`, the “activity change, negative = cytotoxic” value was -1.57%.
Then `O=C(O)c1cccc([N+](=O)[O-])c1`, with -1.37%; and `CCCC=O`, with -2.67%.
Then `CC(C=O)Cc1ccc(C(C)(C)C)cc1` (stereo not given), with 0.708%.
For the molecule `Cc1ccc(Br)cc1`, the “activity change, negative = cytotoxic” value is 9.95%.
As to `CCC(C)(C)OC`, the “activity change, negative = cytotoxic” value is -6.84%.
On to `Cc1ccc(CO)cc1`, for which the “activity change, negative = cytotoxic” value was -5.16%.
Then `Cc1cccc(C(=O)O)c1`, with 0.468%; and `Cc1ccco1`, with -2.45%.
Next, `O=C(O)c1ccc(C(=O)O)cc1`: -6.36%; `Cc1c(C(=O)O)cccc1[N+](=O)[O-]`: -18.7%.
On to `Nc1cc([N+](=O)[O-])ccc1C(=O)O`, for which the “activity change, negative = cytotoxic” value is 4.14%.
In the case of `CCOCCOCC`, the “activity change, negative = cytotoxic” value was 3.45%.
Regarding `O=C1OC(=O)c2c(Br)c(Br)c(Br)c(Br)c21`, the “activity change, negative = cytotoxic” value is 4.65%.
For the molecule `Cc1cc(C2(c3cc(C)c(O)cc3C)OS(=O)(=O)c3ccccc32)c(C)cc1O`, the “activity change, negative = cytotoxic” value is -24.1%.
`CCNc1cc(O)ccc1C`: the “activity change, negative = cytotoxic” value was -14%.
With `O=[N+]([O-])c1cc(C(F)(F)F)ccc1Cl`, the “activity change, negative = cytotoxic” value is -6.26%.
Then `C=C(C)C(=O)OCCCCCCCCCC`, with 5.02%; and `FC(F)(F)c1ccccc1Cl`, with 2.38%; and `CCCCC(CC)C(=O)O` (stereo not given), with 6.39%.
